TrxR1 inh: blocks rat thioredoxin reductase 1; AID 588453; recombinant rTrxR1, NADPH fluorescence consumption, selenite substrate; Potency, µM (doses to about 114 µM), without a hit: at the highest dose activity change, negative = inhibition, usual class: inhibitors; hit rate 1% among 390,000; O89049; further: potency means the concentration at half of the fitted maximal effect; nearly all actives have a fitted effect of over 65% in size
Target sequence (O89049 whole entry, looked up): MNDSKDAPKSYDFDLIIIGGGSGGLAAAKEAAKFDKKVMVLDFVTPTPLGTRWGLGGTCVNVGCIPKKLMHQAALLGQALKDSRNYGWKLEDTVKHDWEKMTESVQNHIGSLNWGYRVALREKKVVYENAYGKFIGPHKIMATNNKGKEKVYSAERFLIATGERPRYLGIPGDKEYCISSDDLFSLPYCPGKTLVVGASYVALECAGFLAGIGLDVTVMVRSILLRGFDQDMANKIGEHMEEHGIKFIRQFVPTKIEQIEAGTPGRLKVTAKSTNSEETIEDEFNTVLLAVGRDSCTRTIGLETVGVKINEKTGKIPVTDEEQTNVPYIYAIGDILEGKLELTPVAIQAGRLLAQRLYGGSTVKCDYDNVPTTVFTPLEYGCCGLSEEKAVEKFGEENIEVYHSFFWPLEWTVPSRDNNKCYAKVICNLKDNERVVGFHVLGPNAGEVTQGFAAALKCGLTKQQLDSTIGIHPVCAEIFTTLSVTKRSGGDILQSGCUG
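Rat TrxR1 (90 nM in the dispensed reagent) was pre-reduced with 400 uM NADPH for 5 min at room temperature, then incubated with compound for 15 min. After 400 uM selenite was added, NADPH fluorescence (Ex 340/Em 450 nm) was followed for 8 min.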
TrxR1 substrate: substrates of rat thioredoxin reductase 1; purified TrxR1 substrate turnover, NADPH consumption readout; O89049; Potency, µM (titrated, usually from 114 µM), inactives show at the top dose activity change, negative = substrate turnover; hit rate 0.01% among 390,000; further: potency means the concentration at half of the fitted maximal effect; nearly all actives have a fitted effect of over 50% in size
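Rat TrxR1, dispensed at 90 nM, was prereduced with 400 uM NADPH (final) for 5 min at ~22 deg C, then incubated with compound 15 min before 400 uM selenite. A first-read NADPH fluorescence drop versus no-compound background flagged substrates.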
FBPA coupling cs: counter-screen for Giardia aldolase inhibitors: coupling enzyme system. coupling enzyme system counterscreen, AmpLite Red fluorescence. activity change, negative = inhibition, % at 58.2 µM, hits read low. hit rate 0.67% among 290,000. AID 2472; in the data active means activity change below about -30%
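Final compound at 57.5 uM, incubated 10 min at RT with coupling enzyme reagent (glyceraldehyde-3-phosphate), then 20 min with substrate and AmpLite Red detection. Fluorescence read at 525/598 nm; tests interference with the coupling assay, not aldolase inhibition.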
PI4K2A block: PI4K2A (human) kinase inhibition; purified PI4K2A, ADP-Glo luminescence, 1 h; stronger effect = lower value; activity change, negative = inhibition, % at 76.9 µM; hit rate 0.13% among 420,000; AID 1346378; in the data active means activity change below about -50%; inconclusive means mostly about -30% to -49%;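 further: -100% = wells without enzyme as full effect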
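ADP-Glo luminescence measured ADP generated by PI4K2A enzyme (4 ug/mL before mixing) with 1.2 mM PI substrate (pre-mix) and 300 microM ATP (pre-mix). Tris pH7.5 buffer with MgCl2, Triton X-100; 1 h reaction at ambient temperature.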
GALK inh: inhibitors of human galactokinase; P51570; Purified GALK, Kinase-Glo residual ATP luminescence; Potency, µM (series often up to 57.5 µM), for the others: at the highest dose activity change, negative = inhibition, hits mostly inhibitors; hit rate 0.007% among 270,000; AID 1868; further: potency means the concentration at half of the fitted maximal effect
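The enzyme phosphorylates galactose (100 uM) using ATP (35 uM); inhibition is detected as higher residual ATP, quantified by bioluminescence after 1 h reaction at room temperature, pH 8.0.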
Giardia kill: kills Giardia lamblia; hit rate 0.15% among 340,000; AID 540267; Giardia lamblia trophozoite viability; activity change, % at 7.66 µM, hits read low; in the data active means activity change below about -80%; inconclusive means between about -30% and that limit;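 further: parasites exposed to compound for two days anaerobically before the ATP read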
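Viability, read as ATP luminescence: trophozoites at 100 cells/well, compound added, 48 hrs anaerobic at 37 deg C, then 15-30 min room-temperature development before reading.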
* hit, by the source's call; ? = inconclusive; / = no result given; ! = not active in a repeat; [ ] = another dose, or the depositor's remark. Hits are enriched below; roughly 1.5% of the tested compounds scored in any of these assays. Unless noted, the call rests on the fitted dose curve; in most records, active means well fitted curve in the direction sought with a large enough effect; inconclusive means small, poorly fitted or top-dose-only effect, or another doubt; inactive means no such curve, though single readings can be large; an effect the other way counts as inactive or inconclusive. Unless noted, on the % scale 0 is the no-effect control and ±100 the full control effect.

SMILES	TrxR1 inh	TrxR1 substrate	FBPA coupling cs	PI4K2A block	GALK inh	Giardia kill
CCOC(=O)N1CCN(C(=O)c2ccc3c(c2)NC(=O)/C(=C\c2ccc(OC)c(OC)c2)S3)CC1	25µM*	-6%	2	-3	7%	18
Cc1ccccc1Nc1oc(-c2ccccc2)nc1-c1ccccc1	/	/	0	/	/	/
Cc1ccc2c(c1)c1c3n2CCN(C(=O)C2CC2)C3CCC1 (centres undefined)	-15%	7%	-36*	1	2%	-4
Oc1ccccc1/C=N/c1c(-c2ccco2)nc2ccccn12	79µM*	81%	-30	-6	-1%	-11
COc1ccc(Br)c2c1-c1nc(NC(=O)c3cccc(C)c3)sc1C2	?	-5%	/	-12	/	/
CC(C)(C)c1ccc(C(=O)NC(=S)NNC(=O)COc2ccccc2)cc1	-7%	5%	/	-1	1%	-4
CC1(C)CC(=O)C(C2C3=C(CC(C)(C)CC3=O)Oc3ccccc32)C(=O)C1 (centres undefined)	56µM*	-6%	3	9	-1%	-9
O=C(C[n+]1c(Cl)ccc2ccccc21)c1ccc2ccccc2c1	-18%	-4%	/	/	/	/
COc1ccccc1/C=C/c1nc2ccccc2[nH]1	7%	26%	/	/	/	/
Cc1nn(-c2cccc(Cl)c2)c2c1C(c1cccnc1)C(C#N)=C(N)O2 (centres undefined)	?	-8%	-10	-51*	2%	14
O=C(/C=C/c1ccc(Br)cc1)c1ccco1	-39%	4%[57.1 µM]	2	16	1%	1
CCCCOc1ccc(C(=O)n2ccc3ccc(-c4ccc5ccn(Cc6cccc(C(=O)OC)c6)c5c4)cc32)cc1	/	/	/	-2	/	/
COc1cc(/C=C2\C(=O)ON=C2c2ccccc2)cc(OC)c1OC	18µM*	5%	3	7	-1%	0
CCOc1ccc(C(C)=O)cc1N1C(=O)C2C3C=CC(O3)C2C1=O (centres undefined)	3.2µM*	7%	3	2	-3%	-7
CN(Cc1ccccc1)c1nc(-c2ccc([N+](=O)[O-])cc2)nc2ccccc12	7%	-5%	1	6	0%	10
Cc1ccc(S(=O)(=O)N2CCN(c3nc(Nc4ccccc4O)nc4ccccc34)CC2)cc1	13%	2%	/	/	/	/
COC(=O)CSc1nc(-c2ccccc2)cc(-c2ccco2)c1C#N	-17%	12%	-32*	4	-1%	-5
CCc1ccc(N(CC)C(=O)c2sc3nc4n(c(=O)c3c2C)CCCC4)cc1	?	19%	/	-9	/	/
CCOC(=O)C1CCN(c2ccc(-c3cccs3)nn2)CC1	-15%	-4%	3	-69*	19%	-7
CC(C)N(CC(=O)Nc1ccc(Cl)cc1C(F)(F)F)C(=O)CCl	16µM*	3%	0	7	7%	45
CNC(=O)COC(=O)c1cc(F)c(F)cc1Cl	12%	3%	0	-7	0%	7
C[C@H]1[C@@H](N(C)C)CC[C@@]23CCCN2C(=O)CCC[C@@H]13	/	/	/	6	/	/
CC(=NCc1ccncc1)C1=C(O)c2ccccc2C1=O	/	/	2	/	-2%	/
Cc1nn(-c2cccc(Cl)c2)c2c1C(c1ccncc1)C(C#N)=C(N)O2 (centres undefined)	?	4%	6	-6	-4%	-9
Cc1nn(-c2ccccc2)c2sc(C(=O)NC3CCCCCC3)cc12	/	/	/	0	/	/
SMILES	TrxR1 inh	TrxR1 substrate	FBPA coupling cs	PI4K2A block	GALK inh	Giardia kill
Cc1ccc(-c2n[nH]c3c2C(c2cccs2)N(c2ccc(Cl)cc2)C3=O)cc1 (centres undefined)	4%	-4%	/	-7	/	/
O=C1CSC(=S)N1/N=C/c1ccc2c(c1)OCCO2	79µM*	4%	1	3	4%	-11
COc1ccccc1C(=O)NC(=O)OCCn1c(C)cnc1[N+](=O)[O-]	8%	-3%	0	2	2%	-82*
CSc1nc(-c2ccco2)nn1C(=O)c1ccc(C)cc1	20µM*	7%	-2	-7	-1%	4
COc1cccc(C(C[N+](=O)[O-])c2c(C)[nH]n(-c3ccccc3)c2=O)c1 (centres undefined)	?	0%	-44*	1	-19%	2
Cc1ccc(N2C(=O)N(CC(=O)C(C)(C)C)c3ccccc3S2(=O)=O)cc1C	5%[57.1 µM]	-9%[57.1 µM]	/	0	/	/
O=C(O)c1cc(S(=O)(=O)Nc2ccc3oc(=O)sc3c2)ccc1O	12%[57.1 µM]	4%[57.1 µM]	17	-68*	1%	17
Brc1ccc[n+](CCc2ccccc2)c1	7%	-7%	/	/	/	/
COc1ccccc1NC(=O)C1=C(C)NC(=O)NC1c1ccccc1[N+](=O)[O-] (centres undefined)	31%[57.1 µM]	12%[57.1 µM]	-41*	2	9%	0
O=S(=O)(c1cccc(F)c1)N1CCN(c2nc(-c3cccs3)nc3ccccc23)CC1	12%	10%	/	/	/	-17
COC(=O)C1=C(C(=O)OC)[C@@H]2N(C)c3ccc(OC)cc3[C@@]23C[C@@H](C(=O)OC)N(S(=O)(=O)c2cccs2)C3=N1	/	/	3	/	/	/
COc1cccc(CNC(=O)CN2CCCc3ccccc32)c1OC	/	/	/	-5	/	/
O=C(Cc1ccc(Br)cc1)NO	8%	5%	/	/	/	/
O=C(CSc1nc2[nH]ncc2c(=O)[nH]1)Nc1cccc(Cl)c1	4%[57.1 µM]	1%[57.1 µM]	/	-2	/	-6
C=CCn1c(SCC(=O)N(CC)C2CCS(=O)(=O)C2)nc2scc(-c3ccccc3)c2c1=O (centres undefined)	45µM*	-8%	/	5	/	-2
CCCCN1CCS(=O)(=O)N(Cc2cn(Cc3cccc(Cl)c3)nn2)C(C(=O)OC)C1 (centres undefined)	/	/	/	-4	/	/
N#CC(C#N)=Cc1ccc(OCC(=O)N2CCOCC2)cc1	16µM*	-5%	3	-1	4%	23
CC1(OC(=O)C2CCCC2)C(=O)C=C2C=C(c3ccsc3)N(c3ccc(CO)cc3)C=C2C1=O (centres undefined)	/	/	-1	/	/	/
COc1c(O)cc(O)cc1O	/	/	1	/	/	/
CNC(CC(=O)c1ccc([N+](=O)[O-])cc1)C(Cl)(Cl)Cl (centres undefined)	0.63µM*	?	-7	-1	2%	3
Cc1oc2c(C)c3oc(=O)c(CC(=O)N4CCCCC4)c(C)c3cc2c1C	6%	0%	/	2	/	/
O=C(O)c1ccc(N/N=C/c2ccc3nccnc3c2)cc1	-11%	-17%	-1	-55*	15%	-18
CC(C)CCCC(C)CCCC(C)CCCC(C)C(=O)O (centres undefined)	/	/	11	/	/	/
Cc1ccc(NC2=C([N+](=O)[O-])CS(=O)(=O)C2)cc1	?	-1%[57.1 µM]	11	-28	4%	-4
O=C(CCC(=O)N1CCN(c2ccccc2F)CC1)c1ccc(Cl)s1	4%	-5%	/	3	/	-9

High-throughput results as filed in PubChem.
